From PubChem BioAssay
Only some compounds are listed: those with a hit (about 3% of all), similar ones and a draw of the others.
Wnt act: Wnt/beta-catenin pathway activation | 1.2% of 300,000 active | Wnt/beta-catenin reporter cell assay, activator, plate reader | activation, % at 9.35 µM; in the data active = activation above about 30%, passing the limit was not always enough; inconclusive = no clear call, values can overlap the other calls;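 also: 0% = neutral control wells and 100% = positive control wells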
MITF act: activators of MITF-driven TRPM1 promoter activity in SK-MEL-5 cells. SK-MEL-5 TRPM1-promoter luciferase, 24 h; % of positive control, neutral wells = 0. activation, % at 12.5 µM. 0.75% of 300,000 active;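 active = mean activation of at least 80% with every replicate also reaching 80%; inconclusive = mean reaches 80% but some replicate falls short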;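 also: 0% = neutral control wells and 100% = parthenolide positive control wells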
Vif inh: blocks HIV Vif function; inhibition, % at 7.49 µM; 0.35% of 340,000 active; HEK293T cells, Vif self-association by quenched fluorescence, imaging, 24 h; AID 602346; in the data active = inhibition above about 50%, passing the limit was not always enough; inconclusive = no clear call, values can overlap the other calls; inactive = below about 31%
N-glyco inh: blocks N-linked glycosylation in D54 reporter cells; D54 ERlucT glycosylation luciferase reporter, 24 h; percent of 100 nM tunicamycin response; reporter increase, % at 12.5 µM; 0.23% of 360,000 active; AID 588692;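 active = mean luciferase reporter signal, scaled so untreated is 0 and the glycosylation-blocking control 100, at or above a set limit in every replicate; inconclusive = mean reaches the limit but not every replicate does; inactive = mean below the limit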;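 also: luciferase carries N-glycosylation sites so blocking glycosylation raises the light; 0% = median of neutral control wells and 100% = median of 100 nM tunicamycin wells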
esBAF inh: SWI/SNF esBAF complex inhibition | mouse ES cells, Bmi1-luciferase knock-in reporter, 24 h; 100% = twice the neutral-well signal | reporter increase, % at 12.5 µM | 2% of 350,000 active | AID 602393; in the data active = activation above about 40%; inconclusive = no clear call, values can overlap the other calls;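 also: 0% = median of the plate's neutral control wells and 100% = double that signal; a rise in the Bmi1 reporter signal indicates esBAF inhibition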
PfHsp90 yeast 2: growth inhibition of yeast expressing Plasmodium Hsp90; S. cerevisiae expressing PfHsp90, BacTiter-Glo ATP, 48 h; yeast lacking PDR1 and PDR3 efflux regulators; inhibition, % at 9.4 µM; 0.32% of 310,000 active;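 active = every replicate shows inhibition above about 80%, whatever the replicate mean, limit read from the data; inconclusive = mean inhibition reaches the set limit but some replicate falls short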;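 also: 0% = DMSO neutral controls and 100% = 20 µM radicicol positive controls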
Active calls of the source: *; i = inactive; ? = inconclusive; . = not tested or not shown.

SMILES | Wnt act | MITF act | Vif inh | N-glyco inh | esBAF inh | PfHsp90 yeast 2
O=C(NCCc1ccccc1F)C(=O)Nc1nccs1 | 36.6* | 23.8 | 8.0 | 1.8 | 29.4 | 1.8
COc1cccc(CNC(=O)Nc2cccs2)c1 | . | 26.6 | -5.4 | 0.9 | -8.0 | -3.1
COc1ccc(/C=C(/NC(=O)/C=C/c2ccccc2)C(=O)N2CCOCC2)cc1 | -3.3 | -1.1 | -4.3 | 0.3 | . | 6.2
CCN(Cc1nc2cc(Cl)ccc2c(=O)[nH]1)C(=O)c1cc2c(s1)CCCCC2 | 3.7 | -0.4 | -15.4 | -0.6 | -2.8 | -16.4
C=CCNc1sc(C(=O)c2ccc(Br)s2)c(N)c1C#N | 1.8 | . | 110.5* | 3.0 | -3.5 | 0.4
CCC(=O)Nc1ccc2oc(-c3ccccc3Br)nc2c1 | . | 130.2* | 0.5 | -4.9 | 58.7* | -13.3
C[C@H](CO)N1C[C@H](C)[C@H](CN(C)C)Oc2c(NS(=O)(=O)c3ccc(F)cc3)cccc2C1=O | . | . | . | . | -5.0 | .
O=C(COc1ccc(F)cc1Br)NCC1(N2CCCCC2)CCCCC1 | -5.2 | 9.5 | 4.8 | -7.9 | . | -4.1
Cc1ccnc(N/N=C/c2ccccc2)n1 | 22.2 | 29.5 | 26.4 | -9.8 | -0.8 | .
COc1ccc(C)cc1NC(=O)COC(C)=O | . | -9.8 | 12.2 | 0.0 | 4.5 | .
Cc1ccc(S(=O)(=O)Nc2cccc(-c3ccc(N4CCCCCC4)nn3)c2)cc1 | 19.9 | ? | -1.4 | -5.8 | 66.7* | -5.8
CN1CCC[C@H]1CCNc1ccc2c(=O)c3ccccc3n(C)c2c1 | 17.0 | 57.5 | . | 8.2 | 63.5* | 18.3
NCCCCCC(=O)Nc1ccncc1 | -1.0 | 0.2 | 59.9* | 1.6 | . | -3.9
O=C(COC(=O)c1cc2ccccc2oc1=O)Nc1ccc(F)cc1F | 47.1* | 61.6 | -0.8 | -1.0 | 46.1* | 4.7
O=C(N/N=C/c1c[nH]c2ccccc12)c1cccs1 | 42.6* | . | 8.4 | 7.4 | . | .
Oc1cc(Nc2ccccc2)cc2cccnc12 | 79.8* | -56.7 | -3.7 | 37.6* | 10.0 | 6.7
Cc1ccc(C(=O)N2CCN(c3ccc(NC(=O)c4ccc5c(c4)OCCO5)cc3)CC2)cc1 | -2.4 | -45.9 | -31.9 | -4.8 | -8.5 | -5.3
O=C(c1ccccc1NS(=O)(=O)c1ccccc1[N+](=O)[O-])N1CCOCC1 | . | -6.9 | 12.1 | 3.0 | . | -1.3
O=C1CCN(CCc2ccccc2)CCN1[C@H](CSc1ccc(Br)cc1)c1ccccc1 | 1.4 | -3.7 | -1.6 | -1.8 | 11.1 | .
COc1ccc(-c2noc(N3CCC(C(=O)Nc4ccccc4F)CC3)n2)cc1 | 1.0 | . | 1.9 | 0.2 | -32.2 | 5.9
CC(C)CCNC(=O)CCCOc1cc(=O)n(C)c2ccccc12 | 9.2 | . | 13.9 | 30.6* | -8.7 | 1.2
Cc1ccc(CONC(=O)/N=C/N(C)C)cc1 | . | . | 63.3* | 1.9 | -6.6 | .
N#CCSc1ccc(-c2nc3ccccc3[nH]2)cn1 | 34.4* | 72.4 | -12.9 | 7.0 | . | 19.0
Cc1nc2sc(C(=O)OCC(=O)N3c4ccccc4CC3C)c(C)c2c(=O)[nH]1 (stereo unspecified) | 0.6 | 23.6 | 4.1 | 9.3 | . | -60.6
COc1ccc(C(=O)/C=C/Nc2cc(C)ccn2)cc1 | -0.8 | . | 8.7 | -18.6 | . | -15.1
SMILES | Wnt act | MITF act | Vif inh | N-glyco inh | esBAF inh | PfHsp90 yeast 2
COc1ccc(Cc2nc(-c3cccnc3)no2)cc1OC | 1.1 | . | -10.5 | -1.3 | . | -17.0
Cc1ccc(-c2cc3nc(C)cc(C)n3n2)cc1 | 15.5 | 16.0 | -1.0 | -8.0 | 59.9* | -5.1
O=C(NCc1cccc(C(F)(F)F)c1)c1cccc2c1C(=O)c1ccc(N3CCC(Cc4ccccc4)CC3)cc1S2(=O)=O | . | -13.1 | 122.5* | -3.9 | -0.2 | -9.1
CC(C)Oc1ccc(C(=O)Nc2nc3ccccc3[nH]2)cc1 | -4.2 | -80.8 | 5.4 | -19.5 | -88.6 | 51.6
COc1ccc(-n2nc(C(=O)NCC(=O)N3CCN(c4ccccc4F)CC3)c3ccccc3c2=O)cc1OC | 4.0 | 71.3 | -12.5 | -6.6 | 30.3 | 11.7
COc1cc(N)c(Br)cc1C(=O)O | 0.5 | 14.2 | . | 1.0 | 0.8 | 17.1
Cc1cc(C(=O)COC(=O)c2ccc(N)c([N+](=O)[O-])c2)c(C)n1Cc1ccc2c(c1)OCO2 | 37.1* | 76.8 | -1.1 | 0.6 | 88.9* | -10.9
CCOc1ccccc1OCCCC(=O)OCC(=O)Nc1cccc(Cl)c1 | 1.0 | -2.8 | -1.9 | 1.9 | . | 7.3
O=C(O)c1cc(N/N=C/c2cccc3ccccc23)ccc1Cl | 27.4 | 100.5* | 2.4 | 0.9 | 80.3* | 11.7
S=C(Nc1ccc(Br)cc1)NC1CCCCC1 | 7.2 | 29.9 | 1.7 | -0.3 | 43.4* | -0.2
c1ccc2sc(N3CCCCC3)nc2c1 | 16.5 | 47.3 | 24.2 | -3.1 | 48.9* | .
c1ccc(-n2ncc3c(NCc4cccnc4)ncnc32)cc1 | . | 47.3 | -0.8 | -0.1 | . | 15.0
CC(Sc1nc(C2CC2)n(-c2ccccc2)n1)C(=O)c1c(N)n(C)c(=O)n(C)c1=O (stereo unspecified) | 2.4 | 8.2 | . | 3.2 | . | 12.0
COc1cc(C=O)ccc1OCc1ccccc1Br | 22.5 | 42.0 | . | -2.0 | . | -9.0
O=C(Nc1ccccc1N1CCOCC1)c1ccccc1[N+](=O)[O-] | . | -1.2 | 0.4 | 2.2 | -9.4 | -8.1
O=C(CNC(=O)c1ccc(Cl)cc1Cl)OCN1C(=O)c2ccccc2C1=O | -0.3 | 6.4 | 10.9 | 1.0 | . | 14.7
Cc1ccccc1-c1nc2cc(Cl)ccc2c(=O)o1 | -2.6 | -37.4 | -9.8 | 3.8 | . | 1.6
CS(=O)(=O)c1cccc(C(=O)Nc2ccc(-c3nc4ccccc4[nH]3)cc2)c1 | 5.4 | 42.4 | -8.8 | 46.0* | 14.9 | -25.9
O=[N+]([O-])c1cccc(C=NNc2ccc3ccccc3n2)c1O | -2.2 | -81.0 | 31.4 | -19.9 | . | 137.1*
O=C(C1CCCN(S(=O)(=O)c2cccc3cccnc23)C1)N1CCc2ccccc21 (stereo unspecified) | -2.2 | -24.5 | -3.6 | 1.9 | 7.3 | -45.6
O=C(NCc1ccccc1)c1noc2c1CCCCC2 | . | 101.2* | -0.1 | 0.0 | 34.4 | 9.2
Cc1ccc(NC(=O)CN2CCCC2c2cccn2C)cc1C (stereo unspecified) | -4.6 | 2.1 | -4.1 | 0.2 | -4.4 | -4.8
CC(=O)CC1(O)C(=O)N(Cc2ccccc2)c2ccccc21 (stereo unspecified) | 43.2* | 13.3 | 13.6 | 4.4 | -3.5 | 67.3
O=C(CSc1nnc(-c2ccccc2F)o1)N1CCCC1 | 12.9 | 35.6 | 4.6 | -2.9 | 29.4 | -13.5
CC(C)(C)n1cnc2cc(NCc3cccs3)ccc21 | 4.9 | 62.8 | -2.8 | -1.1 | 51.8* | 1.0
CC(=NNc1ccc([N+](=O)[O-])cn1)c1ccccc1 | 6.4 | 92.1* | -4.3 | -2.4 | 88.5* | -0.9
O=C(NN=Cc1cccc2ccccc12)C(=O)NN=Cc1cccc2ccccc12 | -4.8 | 1.0 | 2.9 | 3.7 | -4.0 | -10.1
COc1ccccc1-c1cnc2c(c1)C(=O)N([C@H](C)CO)C[C@@H](C)[C@@H](CN(C)C(=O)CC1CC1)O2 | . | . | . | . | -1.2 | .
